Read-out in assay [1]: Interleukin-6 (IL6), IL6 (gene 3569)
Description: BSK_CASM3C_IL6: BioMAP Diversity Plus: CASM3C Assay for Interleukin-6 (IL6) Biomarker Activity for (AID 2283040). The settings on record: primary human coronary artery smooth muscle cells; actives raise or lower the signal.

Read-out in assay [2]: Tissue plasminogen activator (tPA), PLAT (gene 5327)
Description: BSK_BE3C_tPA: BioMAP Diversity Plus: BE3C Assay for Tissue plasminogen activator (tPA) Biomarker Activity (AID 2283041).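 As to outcome: tPA level quantified by ELISA one day after compound addition.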 To be noted: primary human bronchial epithelial cells; actives raise or lower the signal. A digest of the protocol: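 Human primary bronchial epithelial cells were dosed with chemical and tPA biomarker levels measured by ELISA 24 hours later. Activity was fitted bidirectionally against DMSO as negative control and baseline.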

Read-out in assay [3]: Interleukin-8 (IL8), CXCL8 (gene 3576)
Description: BSK_CASM3C_IL8: BioMAP Diversity Plus: CASM3C Assay for Interleukin-8 (IL8) Biomarker Activity (AID 2283042).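 Also: IL-8 protein level quantified by ELISA.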 The settings on record: primary human coronary artery smooth muscle cells; actives raise or lower the signal.

Read-out in assay [4]: Human Leukocyte Antigen - DR isotype (HLADR), HLA-DRA (gene 3122)
Description: BSK_CASM3C_HLADR: BioMAP Diversity Plus: CASM3C Assay for Human Leukocyte Antigen - DR isotype (HLADR) Biomarker Activity (AID 2283043).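 Also: cell-surface HLA-DR protein level quantified by ELISA.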 The settings on record: primary human coronary artery smooth muscle cells; actives raise or lower the signal.

Read-out in assay [5]: Macrophage colony-stimulating factor (MCSF), CSF1 (gene 1435)
Description: BSK_CASM3C_MCSF: BioMAP Diversity Plus: CASM3C Assay for Macrophage colony-stimulating factor (MCSF) Biomarker Activity (AID 2283044).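 Also: M-CSF protein amount quantified by ELISA after 24 h exposure.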 To be noted: primary human coronary artery smooth muscle cells; actives raise or lower the signal.

Read-out in assay [6]: Low-density lipoprotein receptor (LDLR), LDLR (gene 3949)
The experiment in a line: BSK_CASM3C_LDLR: BioMAP Diversity Plus: CASM3C Assay for Low-density lipoprotein receptor (LDLR) Biomarker Activity (AID 2283045).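 Also: LDLR protein level on the cell surface quantified by ELISA.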 The settings on record: primary human coronary artery smooth muscle cells; actives raise or lower the signal.

Read-out in assay [7]: Monocyte Chemoattractant Protein-1 (MCP1), CCL2 (gene 6347)
The experiment in a line: BSK_CASM3C_MCP1: BioMAP Diversity Plus: CASM3C Assay for Monocyte Chemoattractant Protein-1 (MCP1) Biomarker Activity (AID 2283046).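 Also: MCP-1 level quantified by ELISA 24 h after dosing.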 The settings on record: primary human coronary artery smooth muscle cells; actives raise or lower the signal.

Assay [8] in a line: BSK_CASM3C_Proliferation: Cell Proliferation Assessment in the BioMAP Diversity Plus: CASM3C Assay (AID 2283047).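 Also: sulforhodamine B total protein stain as relative cell number at 560 nm; sub-confluent cells exposed 48 h before staining; fitted both ways against DMSO so gain or loss of cell number.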 The settings on record: primary human coronary artery smooth muscle cells.
Read-out in assay [9]: Monokine induced gamma interferon (MIG), CXCL9 (gene 4283)
The experiment in a line: BSK_CASM3C_MIG: BioMAP Diversity Plus: CASM3C Assay for Monokine induced gamma interferon (MIG) Biomarker Activity (AID 2283048).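 Also: MIG protein level measured by ELISA.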 The settings on record: primary human coronary artery smooth muscle cells; actives raise or lower the signal.

Read-out in assay [10]: serum amyloid A (SAA), SAA1 (gene 6288)
Description: BSK_CASM3C_SAA: BioMAP Diversity Plus: CASM3C Assay for serum amyloid A (SAA) Biomarker Activity (AID 2283049).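 Also: SAA protein level quantified by ELISA.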 To be noted: primary human coronary artery smooth muscle cells; actives raise or lower the signal.

The nature of assay [11]: BSK_CASM3C_SRB: Viability Assessment in the BioMAP Diversity Plus: CASM3C Assay (AID 2283050).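 Also: total protein by SRB staining as cytotoxicity measure in parallel cultures.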 To be noted: primary human coronary artery smooth muscle cells.
Read-out in assay [12]: Thrombomodulin, THBD (gene 7056)
Description: BSK_CASM3C_Thrombomodulin: BioMAP Diversity Plus: CASM3C Assay for Thrombomodulin Biomarker Activity (AID 2283051).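 Also: thrombomodulin protein level measured by ELISA 24 h after dosing.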 The settings on record: primary human coronary artery smooth muscle cells; actives raise or lower the signal.

Read-out in assay [13]: Tissue Factor, F3 (gene 2152)
The experiment in a line: BSK_CASM3C_TissueFactor: BioMAP Diversity Plus: CASM3C Assay for Tissue Factor Biomarker Activity (AID 2283052).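 Also: cell surface tissue factor protein level read by ELISA.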 The settings on record: primary human coronary artery smooth muscle cells; actives raise or lower the signal.

Read-out in assay [14]: Interferon-gamma inducible Protein 10 (IP10), CXCL10 (gene 3627)
The experiment in a line: BSK_hDFCGF_IP10: BioMAP Diversity Plus: hDFCGF Assay for Interferon-gamma inducible Protein 10 (IP10) Biomarker Activity (AID 2283053). To be noted: primary human foreskin fibroblasts; actives raise or lower the signal. Summed up:
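Human foreskin fibroblast primary cells (hDFCGF system) were dosed with chemical and assayed at 24 h; IP-10 measured by ELISA. Activity fitted bidirectionally relative to DMSO negative control as baseline.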

Read-out in assay [15]: Urokinase-type plasminogen activator receptor (uPAR), PLAUR (gene 5329)
Description: BSK_CASM3C_uPAR: BioMAP Diversity Plus: CASM3C Assay for Urokinase-type plasminogen activator receptor (uPAR) Biomarker Activity (AID 2283054).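 Also: cell-surface uPAR protein level quantified by ELISA.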 To be noted: primary human coronary artery smooth muscle cells; actives raise or lower the signal.

Read-out in assay [16]: Vascular cell adhesion molecule 1 (VCAM1), VCAM1 (gene 7412)
The experiment in a line: BSK_CASM3C_VCAM1: BioMAP Diversity Plus: CASM3C Assay for Vascular cell adhesion molecule 1 (VCAM1) Biomarker Activity (AID 2283055).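 Also: VCAM-1 protein level quantified by ELISA on the cells.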 To be noted: primary human coronary artery smooth muscle cells; actives raise or lower the signal.

Read-out in assay [17]: Collagen III, COL3A1 (gene 1281)
The experiment in a line: BSK_hDFCGF_CollagenIII: BioMAP Diversity Plus: hDFCGF Assay for Collagen III Biomarker Activity (AID 2283056). The settings on record: primary human foreskin fibroblasts; actives raise or lower the signal. Summed up:
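ELISA readout of Collagen III in human dermal (foreskin) fibroblasts, taken 24 h post-treatment. Gain or loss relative to DMSO vehicle fitted in both directions.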

Read-out in assay [18]: Epidermal growth factor receptor (EGFR), EGFR (gene 1956)
Description: BSK_hDFCGF_EGFR: BioMAP Diversity Plus: hDFCGF Assay for Epidermal growth factor receptor (EGFR) Biomarker Activity (AID 2283057). The settings on record: primary human foreskin fibroblasts; actives raise or lower the signal. A digest of the protocol: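 Primary human foreskin fibroblasts were exposed to compound for 24 h, after which cell-surface EGFR was quantified by ELISA. Activity was fitted bidirectionally against the DMSO negative control as baseline.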

Read-out in assay [19]: Interleukin-8 (IL8), CXCL8 (gene 3576)
Description: BSK_hDFCGF_IL8: BioMAP Diversity Plus: hDFCGF Assay for Interleukin-8 (IL8) Biomarker Activity (AID 2283058). The settings on record: primary human foreskin fibroblasts; actives raise or lower the signal. Summed up: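 IL-8 levels read by ELISA at 24 hours after dosing human skin fibroblast cultures. Parallel SRB staining assessed overt cytotoxicity, and gain or loss of signal was fitted against DMSO control.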

Assay [20] in a line: BSK_hDFCGF_Proliferation: Cell Proliferation Assessment in the BioMAP Diversity Plus: hDFCGF Assay (AID 2283059).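 Also: curves fitted for both rise and fall of signal versus DMSO baseline.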 To be noted: primary human foreskin fibroblasts. Summed up: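 Total protein read at 560 nm after 0.1% SRB staining of TCA-fixed human skin fibroblasts, […]. Activity is fitted in both directions relative to DMSO as baseline.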

Structures are written as SMILES. Where a structure was tested more than once in an assay, its records may differ in their call. Active and inactive are the calls of the source. The calls were made as follows: active = hit-call score of the fitted dose curve at least 0.9, where 1 is the maximum; inactive = score below 0.9.

As for `CCN(CC)c1ccccc1`, the outcome in assay [1], in assay [2], in assay [3], in assay [4], in assay [5] and in assay [6] was inactive. Further, the outcome in assay [7], in [8], in assay [9], in assay [10], in assay [11] and in assay [12] was inactive. In addition, the result in [13], in assay [14], in assay [15], in assay [16], in assay [17] and in [18] was inactive. For the same compound, the result in [19] and in assay [20] was inactive.
With `CCOP(=S)(NC(C)C)Oc1ccccc1C(=O)OC(C)C` (configuration not stated), the outcome in assay [1], in assay [2], in [3], in assay [4], in assay [5] and in assay [6] was inactive. Also, the outcome in assay [7], in assay [8], in [9], in assay [10], in [11] and in assay [12] was inactive. In addition, the outcome in assay [13], in assay [14], in assay [15], in [16], in [17] and in assay [18] was inactive. The result in [19] and in assay [20] was inactive.
`CCOP(=S)(OCC)SCn1nnc2ccccc2c1=O`: the outcome in assay [1], in assay [2], in assay [3], in [4], in [5] and in assay [7] was inactive. Moreover, the outcome in assay [9], in assay [10], in assay [11], in [12], in assay [13] and in assay [14] was inactive. The result in [15], in [16], in assay [17], in assay [18], in assay [19] and in assay [20] was inactive. Further, the AC50 in assay [6] was 32.3 µM (active); in assay [8], 20 µM (active).
Take `O=C(O)C(F)(OC(F)(F)C(F)(F)C(F)(F)F)C(F)(F)F` (configuration not stated): the outcome in assay [1], in [2], in assay [3], in assay [4], in assay [5] and in assay [6] was inactive. The outcome in assay [7], in assay [8], in assay [9], in assay [10], in [11] and in [12] was inactive. Also, the outcome in assay [13], in assay [15], in assay [16], in [17], in [18] and in [19] was inactive. In addition, in assay [20], the result was inactive. The results for the AC50 in [5], in assay [8] and in [12] were 0.218 µM (active), 5.17 µM (active) and 2.48 µM (active), respectively.
For `CC(C)Nc1ccc(Nc2ccccc2)cc1`, the AC50 in [1] was 33.4 µM (active); in assay [3] it was 34.1 µM (active); in assay [4], 20 µM (active); in assay [5], 20 µM (active); in assay [6] it was 31.8 µM (active); in [7] it was 32.9 µM (active). Also, the AC50 is 20 µM (active) in assay [8]; 28.2 µM (active) in assay [9]; 32.8 µM (active) in [10]; 26.3 µM (active) in assay [11]; 36.6 µM (active) in assay [12]; 13.4 µM (active) in assay [13]. Besides, the AC50 in assay [14] is 5.88 µM (active); in assay [15], 32.9 µM (active); in assay [16], 27.5 µM (active); in [17], 8.09 µM (active); in assay [19], 14 µM (active); in assay [20], 0.464 µM (active). The result in [2] and in assay [18] was inactive.
For the compound `CCOc1ccc(C(C)(C)COCc2cccc(Oc3ccccc3)c2)cc1`, the result in assay [1], in assay [3], in assay [4], in assay [5], in assay [6] and in assay [7] was inactive. For the same compound, the outcome in assay [8], in [9], in [10], in assay [11], in assay [13] and in assay [14] was inactive. Moreover, the result in [15], in assay [16], in assay [17], in assay [18], in assay [19] and in assay [20] was inactive. In addition, the AC50 is 0.668 µM (active) in [2] and 10.7 µM (active) in assay [12].

Values taken from PubChem BioAssay (EPA / NIEHS).
